# Bioassay records: PubChem, National Center for Advancing Translational Sciences (NCATS)
# TDP1 inh – inhibitors of human tyrosyl-DNA phosphodiesterase TDP1 | Q9NUW8 | recombinant TDP1, AlphaScreen DNA substrate cleavage | Potency, µM (highest dose often 130 µM), usual class: inhibitors | 350,000 tested, 0.28% active | AID 485290; further: nearly all actives have a fitted effect of over 40% in size
#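 AlphaScreen read-out: signal falls as enzyme removes the 3' tyrosine-FITC from a 5'-biotinylated DNA oligo (15 nM, 5 min, RT). Enzyme was E. coli-made recombinant Tdp1 at 1 nM, exposed to compound for 15 min beforehand; beads 10 ug/ml, 10 min.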
# APEX1 inh – blocks human APE1 abasic DNA cleavage. Potency, µM (series often up to 65.8 µM), most hits filed as inhibitors. P27695. 350,000 tested, 0.35% active. AID 2517. recombinant APE1, TAMRA/BHQ-2 abasic DNA cleavage fluorescence; further: nearly all actives have a fitted effect of over 55% in size
#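 Kinetic fluorescence read (525 ex/598 em nm, three reads 60 s apart) of AP-site incision; signal = third minus first read. Enzyme 0.75 nM, dual-labelled THF duplex 50 nM, compound preincubation 15 min RT.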
# Tb PFK inh – T. brucei PFK enzyme inhibition; AID 485367; T. brucei PFK, ADP-Glo luminescence; 330,000 tested, 0.17% active; O15648; Potency, µM (doses to about 57.5 µM), hits mostly inhibitors; further: nearly all actives have a fitted effect of over 60% in size
#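 Luminescent ADP detection (ADP-Glo, two-step: ATP depletion then ADP-to-ATP conversion for luciferase) reported PFK activity after 45 min room-temperature reaction of 1.25 nM enzyme with 0.5 mM F6P and 0.1 mM ATP at pH 8.0.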
# PI4K2A block – blocks human PI4K2A kinase activity. Q9BTU6. activity change, negative = inhibition, % at 76.9 µM. 420,000 tested, 0.13% active. purified PI4K2A, ADP-Glo luminescence, 1 h; active compounds read low; in the data active means activity change below about -50%; inconclusive means mostly about -30% to -49%
# Target sequence (Q9BTU6 whole entry, looked up): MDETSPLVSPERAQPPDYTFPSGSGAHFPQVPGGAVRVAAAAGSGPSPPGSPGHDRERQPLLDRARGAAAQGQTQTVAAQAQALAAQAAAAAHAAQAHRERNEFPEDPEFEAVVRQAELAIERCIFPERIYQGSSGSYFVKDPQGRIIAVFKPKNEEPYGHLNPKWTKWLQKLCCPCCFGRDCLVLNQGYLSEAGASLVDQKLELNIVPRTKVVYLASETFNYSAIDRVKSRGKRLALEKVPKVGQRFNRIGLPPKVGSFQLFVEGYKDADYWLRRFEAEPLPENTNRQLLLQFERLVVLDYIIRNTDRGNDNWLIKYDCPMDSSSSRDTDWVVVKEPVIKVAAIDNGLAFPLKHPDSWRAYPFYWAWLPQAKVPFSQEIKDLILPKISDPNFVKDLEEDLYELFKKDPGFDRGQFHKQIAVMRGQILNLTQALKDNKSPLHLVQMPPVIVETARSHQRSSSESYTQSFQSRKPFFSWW
#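 PI4K2A activity was measured by ADP-Glo luminescence: enzyme (4 ug/mL stock) and phosphatidylinositol (1.2 mM stock) in Tris pH 7.5/MgCl2/EGTA/Triton X-100 buffer were reacted with ATP (300 microM stock) for one hour at ambient temperature.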
# FEN1 inhibitor – inhibitors of human flap endonuclease 1; P39748; Recombinant FEN1 flap cleavage, fluorescence, 15 min; Potency, µM (series often up to 114 µM), actives largely listed as inhibitors; 390,000 tested, 0.35% active; further: nearly all actives have a fitted effect of over 65% in size
#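 Recombinant FEN1 (10 nM) was preincubated with pin-transferred compounds for 15 min at room temperature, then flap DNA substrate (50 nM final) was added. Plates were read at 0 and 15 min, and normalized concentration–response data were fitted to a four-parameter Hill equation.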
# Tb PGK inh – T. brucei PGK inhibition; PGK/GAPDH coupled, Kinase-Glo luminescence, 60 min; Potency, µM (top dose mostly 57.5 µM), actives largely listed as inhibitors; 380,000 tested, 0.043% active; AID 602233; further: nearly all actives have a fitted effect of over 60% in size
#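 Luminescent ATP detection (Kinase-Glo Plus) follows a 60-minute room-temperature incubation, with wells lacking PGK as controls. Buffer: 100 mM TEA (pH 7.6), 5 mM MgCl2, 0.01% Tween-20. Coupling enzyme GAPDH (100 nM final) supplies unstable 1,3-BPG in-well.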
# Hits are given with their value; n = inactive; u = inconclusive; x = no result shown; ! = not active in a repeat; [ ] = another dose, or the depositor's remark. Only some compounds are listed: those with a hit (about 0.8% of all), similar ones and a draw of the others. Unless noted, the call rests on the fitted dose curve; in most records, active means well fitted curve in the direction sought with a large enough effect; inconclusive means small, poorly fitted or top-dose-only effect, or another doubt; inactive means no such curve, though single readings can be large; an effect the other way counts as inactive or inconclusive.
SMILES,TDP1 inh,APEX1 inh,Tb PFK inh,PI4K2A block,FEN1 inhibitor,Tb PGK inh
O=C(N/N=C\c1ccccc1O)c1ccccc1O,32µM,n,x,x,x,x
CCN(CC)CCCOc1cc2nc(N3CCCN(C)CC3)nc(NC3CCN(C)CC3)c2cc1OC,x,x,x,x,25.1µM,x
CCCCCCN(C(=O)CCCCCN1C(=O)NC(c2ccc(C3CCCCC3)cc2)C(C(=O)OCc2ccccc2)=C1C)C(C(=O)NCCCC)c1ccc(OCC(=O)OC)c(C(=O)OC)c1 (configuration not stated),n,0.447µM!,n,x,x,x
Cc1cccc(/C=C\c2nc3ccccc3c(=O)[nH]2)c1,n,n,n,n,n,n
CCOCCn1c(C2CCN(CCc3ccc(C(C)(C)C(=O)O)cc3)CC2)nc2ccccc21,x,x,x,n,x,x
Cc1nc(C2CCCCC2)c(-c2ccc(S(N)(=O)=O)c(F)c2)o1,x,x,x,n,x,x
COc1ccc2oc(=O)c(/C(N)=N/NC(=O)c3ccncc3)cc2c1,50.1µM,n,n,n,n,n
COc1ccc(CC(=O)NCC(c2cccs2)S(=O)(=O)c2ccc(Cl)cc2)cc1 (configuration not stated),u,x,x,n,n,3.16µM
COc1cc(/C=C2\SC(=S)N(NS(=O)(=O)c3ccccc3)C2=O)ccc1O,x,n,n,n,n,n
COc1ccccc1NC(=O)c1ccc2ccccc2c1,n,x,x,x,x,x
CCC1=NN2C(=N)/C(=C/c3cc(C)n(Cc4ccccc4)c3C)C(=O)N=C2S1,n,n,n,n,n,n
COc1ccc(/C=C/c2nccc3c2[nH]c2ccccc23)cc1,n,x,x,x,n,x
O=C(O)CCc1ccc(S(=O)(=O)Nc2cc(C(F)(F)F)ccc2N2CCCC2)cc1,18µM,u,n,n,n,n
O=C(Nc1nc(Nc2cc(F)cc(F)c2)nc(NC2CCCC2)n1)OCc1ccccc1,n,x,x,x,x,x
O=C1/C(=C\c2cccc(O)c2O)SC(=S)N1Cc1ccccc1,x,n,u,n,n,n
Cc1ccc(NS(=O)(=O)c2cc3c(cc2-c2ccco2)NC(=O)CO3)cc1C,n,x,x,x,x,x
O=S(=O)(c1ccc2c(c1)OCCO2)N1CCN(S(=O)(=O)c2cc(F)c(F)cc2F)CC1,n,x,x,x,x,x
COc1ccc(-c2nnc(SCC(=O)NN=Cc3c(O)ccc4ccccc34)n2-c2ccc(OC)cc2)cc1,x,x,x,n,x,x
COc1cccc(/C=N/NC(=O)c2cc3cc([N+](=O)[O-])ccc3s2)c1O,n,2µM,u,n,50µM,u
Oc1cccc2c(CC(O)c3c[nH]c4ccccc34)ccnc12 (configuration not stated),x,x,x,x,n,x
O=c1nc(Nc2ccccc2)oc2ccccc12,n,n,n,n,n,n
O=C(CCS(=O)(=O)c1ccc(F)cc1)Nc1nc(-c2ccncc2)cs1,n,n,21µM,n,n,n
COc1cc2c(NC3CCN(C)CC3)nc(N3CCCN(C)CC3)nc2cc1OCC1CCNCC1,x,x,x,x,10µM,x
CCOc1[nH]c(/N=C/c2ccc(OC)cc2)c(C#N)c1C#N,n,x,x,x,79µM,x
CCN1CCN(c2nc(C)nc3c2sc(=S)n3C)CC1,n,n,19µM,n,u,n
SMILES,TDP1 inh,APEX1 inh,Tb PFK inh,PI4K2A block,FEN1 inhibitor,Tb PGK inh
CCCCCCCCCC[n+]1ccc(/C=C/c2ccc(N(C)C)cc2)c2ccccc21,x,x,x,x,79µM,x
COc1cc(CNCc2ccncc2)cc(Br)c1OCc1ccccc1F,n,n,n,n,n,n
CCOc1cc(/C=N/Nc2ccc(S(=O)(=O)Nc3ccccc3C(=O)O)cc2[N+](=O)[O-])cc(Cl)c1O,x,x,x,n,x,n
CC(=O)Nc1ccc(S(=O)(=O)Nc2ccc(C)c(C)c2)cc1,n,x,x,x,x,x
O=C(Nc1ccc(-c2nc3cccnc3s2)cc1)C1CCCO1 (configuration not stated),n,n,n,-57,n,u
O=C(Nc1ccc2oc(-c3ccccc3F)nc2c1)c1ccccc1Cl,n[12.3 µM],x,x,n,n,n
CCOC(=O)CCCC(=O)N1CCN(/[N+]([O-])=N/Oc2ccc([N+](=O)[O-])cc2[N+](=O)[O-])CC1,x,x,x,x,n,x
NS(=O)(=O)c1ccc(CCNS(=O)(=O)c2cccc(C(=O)O)c2)cc1,79.4µM,n,n,n,n,n
COc1cc(/C=C2\SC(=S)N(NC(=O)c3cccc(O)c3)C2=O)ccc1O,x,n,n,n,u,n
N=C1/C(=C/c2coc3ccccc3c2=O)C(=O)N=C2SC(c3ccco3)=NN12,x,n,n,n,32µM,n
Cc1cc(C(=O)O)ccc1-c1ccc(/C=C2\SC(=O)N(CC(=O)Nc3ccc4c(c3)OCO4)C2=O)o1,8.9µM,6.7µM,n,x,x,x
c1coc(-c2nc3cc4ccccc4cc3nc2-c2ccco2)c1,u,x,x,x,5.62µM,x
Cc1nn(-c2ccc(F)cc2)c(Cl)c1/C=N/NC(=O)c1cccs1,79µM,n,n,n,n,n
COc1cc(NC(=S)NCCC(c2ccccc2)c2ccccc2)cc(OC)c1,n,n,n,n,79.4µM,n
CC1=NN(c2cccc(F)c2)C(=O)/C1=C/c1ccc(N(C)C)cc1,n,n,n,n,n,n
NC(=O)c1cc[n+](CC2=C(C(=O)[O-])N3C(=O)[C@@H](NC(=O)Cc4cccs4)[C@@H]3SC2)cc1,16µM,x,x,x,x,x
CN(Cc1ccccc1)c1ccc(/C=C/c2sc3ccccc3[n+]2C)cc1,x,x,x,x,40µM,x
CCC(CN)=C(c1ccccc1)c1ccccc1,x,x,x,n,x,x
CC(=O)N1CCOc2cc(S(=O)(=O)Nc3c(C)cccc3C(C)C)c(Cl)cc21,8.9µM,n,n,n,n,n
O=S(=O)(c1ccc(NC(=S)N/N=C/c2ccc(O)c(O)c2)cc1)N1CCOCC1,n,13µM,n,n,n,n
COCCN(C(=O)COC(=O)Cc1coc2cc(C)ccc12)c1c(N)n(Cc2ccccc2)c(=O)[nH]c1=O,28.2µM,n,n,n,n,n
COc1cc(CNc2ccc(O)cc2)cc(Br)c1OCc1ccccc1F,n,n,n,-51.3,n,n
CCCC(=O)OCOC(=O)C1=C(C)NC(C)=C(C(=O)OC)C1c1cccc(Cl)c1Cl (configuration not stated),x,x,x,n,x,x
Cc1nc(-c2ccc(C(=O)Nc3ccccc3F)cc2)cs1,n,n,n,-60,n,u
O=C1NC(=S)S/C1=C\C=C\c1ccc([N+](=O)[O-])o1,x,2.82µM,n,n,31.6µM,28.2µM
C/C(=N\Nc1ccc(C(=O)O)cc1)c1ccc(Br)cc1,x,25µM,u,n,n,u
COc1ccc(C2=Nn3c(nnc3-c3ccccc3OC)SC2)cc1O[C@H]1CCOC1,x,n,x,x,x,x
Cc1ccc(NS(=O)(=O)c2ccc3c(c2)[C@H]2C=CC[C@H]2[C@@H](c2ccc(F)cc2)N3)cc1C,x,x,x,n,n,n
CC(C)(C)NS(=O)(=O)c1cccc(-c2nnc(SCC(=O)Nc3ccc(C(=O)O)cc3)n2-c2ccc(F)cc2)c1,x,n,x,x,x,x
